# Laboratory results from PMC7819943, “Rice protein-binding microarrays: a tool to detect cis-acting elements near promoter regions in rice”.
# The full ranking holds about 39,000 sequences; the median of “fluorescence intensity (a.u.)” is about 4,300, and the highest 2% start at about 39,000. The list comes from a sample in which the highest values are over-represented; it also holds similar and randomly drawn sequences.
# Biological target: T1, OsSMF1 (Oryza sativa, UniProt Q6ZLB0 1-436)
# T1 sequence: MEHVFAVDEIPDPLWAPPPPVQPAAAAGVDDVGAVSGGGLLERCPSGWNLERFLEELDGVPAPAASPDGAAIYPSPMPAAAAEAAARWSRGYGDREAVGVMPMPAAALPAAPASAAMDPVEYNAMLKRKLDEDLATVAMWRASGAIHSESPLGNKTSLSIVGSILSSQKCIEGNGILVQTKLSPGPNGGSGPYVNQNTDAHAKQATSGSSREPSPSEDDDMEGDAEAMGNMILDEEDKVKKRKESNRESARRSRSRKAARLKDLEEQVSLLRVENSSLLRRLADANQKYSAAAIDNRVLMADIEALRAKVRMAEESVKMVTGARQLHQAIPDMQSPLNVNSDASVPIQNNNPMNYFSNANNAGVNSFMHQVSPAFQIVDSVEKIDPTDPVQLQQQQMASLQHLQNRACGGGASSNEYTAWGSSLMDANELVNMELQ
# Experiment: protein-binding microarray (RPBM); PBS, 2% BSA, 51.3 ng/ul salmon testes DNA, 50 uM zinc acetate, 200 nM TF, 25 C, 1 h; high values mean tight binding
# Conditions: protein: recombinant; tags: N-terminal polyhistidine and DsRed monomer fusion (pET32a); chain copies: 2; label: CyDye5-dUTP incorporated in the synthesized complementary strand; 3' TTTTT single-stranded linker to array surface; dsDNA, one strand shown
# Procedure, shortened: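 Binding signal is reported as fluorescence intensity per feature (arbitrary units) from an Axon 4000B scanner. Incubation used 200 nM of each Ni–NTA-purified, N-terminally polyhistidine- and DsRed-fused transcription factor from E. coli BL21-CodonPlus on a double-stranded custom Agilent array for 1 h at 25 °C, with 50 µM zinc acetate in the buffer, followed by washing.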
row,Sequence,binding signal
1,TATAATTGCTACGTAAGCGCCACGTCAATGCCATGTCAGACGGAGTCACCTAGTGCAG,15700 fluorescence intensity (a.u.)
2,AATTGTTTACTGATCTTTGCGTTAATGATGATTGTGCCCTCGGAGTCACCTAGTGCAG,3160 fluorescence intensity (a.u.)
3,GGCGGCGTTCGCGGCGGCGACGTGGGCGTACCTGACGGCGCGGAGTCACCTAGTGCAG,3590 fluorescence intensity (a.u.)
4,GGGCCAAAACAAAGCCAGCGTGCAACCCTCGACAAAGCACCGGAGTCACCTAGTGCAG,4110 fluorescence intensity (a.u.)
5,ACTGGAGCTAACCGCTGACGTGGCATTCCACGTAGGCAACCGGAGTCACCTAGTGCAG,42500 fluorescence intensity (a.u.)
6,TATACACCACGTTTGCTGGCTTGGCTTCCTTCCACACTCCCGGAGTCACCTAGTGCAG,4000 fluorescence intensity (a.u.)
7,TTAACCCCGTCACGTCACCTCTCTCTCTCTCTACCGTCTCCGGAGTCACCTAGTGCAG,9720 fluorescence intensity (a.u.)
8,ATAGCATCCTGTACACTCAAGTCATCCCTGACACACACACCGGAGTCACCTAGTGCAG,3850 fluorescence intensity (a.u.)
9,GGTTTAACCGTTTGGTAGCTGACATGTGCGCCTGGGCATACGGAGTCACCTAGTGCAG,3380 fluorescence intensity (a.u.)
10,CGCAAACATTTTCGGAATATACGAATCCAGCGTTGCACTGCGGAGTCACCTAGTGCAG,3250 fluorescence intensity (a.u.)
11,CAGCCGGGCCCACGTGTCAGTGAGTGCGTGACGCGTCAGCCGGAGTCACCTAGTGCAG,15200 fluorescence intensity (a.u.)
12,AAGAATTAAAGAAGCCTTTATAAGAAGAGAAGGCCAAGCTCGGAGTCACCTAGTGCAG,60800 fluorescence intensity (a.u.)
13,CTGGATCGAATTGCCACGTAAGCGCCACGTCAGTGCCACACGGAGTCACCTAGTGCAG,20700 fluorescence intensity (a.u.)
14,AGCCTAGGAGGAGATGTGACCTCACAGTCAGGTGTCATCGCGGAGTCACCTAGTGCAG,3660 fluorescence intensity (a.u.)
15,GCGCCACGTAGACGCCACGTCAGCCAAAACCGCCCTCCATCGGAGTCACCTAGTGCAG,52000 fluorescence intensity (a.u.)
16,CGCCGTCGACACGTGGGGCCCCTCCTCCCGCCGCCGCCGCCGGAGTCACCTAGTGCAG,9020 fluorescence intensity (a.u.)
17,ACCTCTTGCTGCTGCTCATTCTGATGTCATTCAAAGAGATCGGAGTCACCTAGTGCAG,4480 fluorescence intensity (a.u.)
18,TTTGAAAATAATACTCCCTCCGTTTCATAATATAAGTGATCGGAGTCACCTAGTGCAG,3260 fluorescence intensity (a.u.)
19,GGGCAGCGCTAACCCAAAGCTCCTGCGATTCCAAACCGACCGGAGTCACCTAGTGCAG,64800 fluorescence intensity (a.u.)
20,TACTTAGTAGCTAGGAGCTATATTGGTTGGAAAGGAGCGCCGGAGTCACCTAGTGCAG,51200 fluorescence intensity (a.u.)
21,AAGGTGATAGGGTCTCAAGTACGTCATTATGAATGTAAATCGGAGTCACCTAGTGCAG,3910 fluorescence intensity (a.u.)

row,Sequence,binding signal
1,TCTTGACATCCGGAATCATCACGCTCTTCCCAATCGAGGTCGGAGTCACCTAGTGCAG,3680 fluorescence intensity (a.u.)
2,GGGTGAGTGTGTGTTGTGCGTTGTGAGTGTGTATGTGTTTCGGAGTCACCTAGTGCAG,3730 fluorescence intensity (a.u.)
3,ACAATTTTAATGAAATCGTACATTATACTATATATGTTTTCGGAGTCACCTAGTGCAG,3150 fluorescence intensity (a.u.)
4,ACTATAATTCATGGGATTATGTGCCAGCAGTCATAATATCCGGAGTCACCTAGTGCAG,3180 fluorescence intensity (a.u.)
5,CGCCGCCTGCCCCTGCGCCTGCAGCCTCTGCGCCTCCTGCCGGAGTCACCTAGTGCAG,3560 fluorescence intensity (a.u.)
6,AGCAAAATCTACGCGATGACGCCACGTGACATGACATCGCCGGAGTCACCTAGTGCAG,5840 fluorescence intensity (a.u.)
7,TTGTGGTACGATACTAGTACTACTAGTAGACTAGTAGCAGCGGAGTCACCTAGTGCAG,3260 fluorescence intensity (a.u.)
8,CACCCAAGAACCGGTGGTATTCTTTGGACACGAGAACTTTCGGAGTCACCTAGTGCAG,39100 fluorescence intensity (a.u.)
9,TAAGGAGGGTGTTGGGAGGGTGGGAGCTTTGCTTGGGGTGCGGAGTCACCTAGTGCAG,3950 fluorescence intensity (a.u.)
10,TTTTGCACACATGTATCATGCTGACGTCAGCATGACGTGGCGGAGTCACCTAGTGCAG,61200 fluorescence intensity (a.u.)
11,TTGGCTTCTTCAACTTACGTTACCCAATGCATTATATTTGCGGAGTCACCTAGTGCAG,4300 fluorescence intensity (a.u.)
12,GTATTGTGTGTATTTATACATCATGAAAGAATAGAATAAACGGAGTCACCTAGTGCAG,28600 fluorescence intensity (a.u.)
13,GCCGCCGCCGCCGTCTGCACCCGCGTCAGCGCTCCACAAACGGAGTCACCTAGTGCAG,3440 fluorescence intensity (a.u.)
14,CCGAAGGAGTACGTGCCAAGTCGGCCCATCAGGCCCACGTCGGAGTCACCTAGTGCAG,4010 fluorescence intensity (a.u.)
15,TCAACCGTATCTGACGCCTGCATTTCCTCTACCAGCCAAGCGGAGTCACCTAGTGCAG,4010 fluorescence intensity (a.u.)
16,CTAGATTTATTAATATCGATATGAATGTGGAAAATGCTAGCGGAGTCACCTAGTGCAG,18100 fluorescence intensity (a.u.)
17,GCTGAGATATAGTTGCCACGTAAGCGCCACGTCAATGCTACGGAGTCACCTAGTGCAG,33000 fluorescence intensity (a.u.)
18,CACTCCTCTGCTGCTCGTCGTCAATGCCATCCTCATCATGCGGAGTCACCTAGTGCAG,3330 fluorescence intensity (a.u.)
19,TAACTTCTTGCAGAAATGCCTCGTCATCGGTGACGCCGTTCGGAGTCACCTAGTGCAG,4870 fluorescence intensity (a.u.)
20,CGTCCGGCGTCGGCGTGGACGGGTCGGCGCGGCGCCCCACCGGAGTCACCTAGTGCAG,3650 fluorescence intensity (a.u.)
21,CGTCGTGCCTACGGGCCGTTCGCGTGTCGTGTCGGCCCAACGGAGTCACCTAGTGCAG,3850 fluorescence intensity (a.u.)
